The values below come from PubChem BioAssay (NCI).

SMILES strings stand for the structures. Compounds without any hit were thinned out: in the full panel of roughly 83,000, 20% have a hit.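 Step 1: grow cells in 96-well plates. Step 2: add test compound at a single concentration. Step 3: incubate 48 h. Step 4: record percent growth.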 Values without a mark were called inactive. Active and inactive are the calls of the source. How the source made its calls: active means growth percent below 10; inactive means the rest.

Among the test systems are HCT-15 colon; HT29 colon; SNB-75 CNS; SNB-19 CNS; U251 CNS; PC-3 prostate; SK-MEL-5 melanoma; UACC-62 melanoma; LOX IMVI melanoma; SK-MEL-28 melanoma; SK-MEL-2 melanoma; EKVX NSCLC; SN12C renal; UO-31 renal; TK-10 renal; ACHN renal; CAKI-1 renal; A498 renal; CCRF-CEM leukemia; MOLT-4 leukemia.
What all share (assay): NCI-60 one-dose screen, 48 h (100 = growth as untreated, 0 = no growth, -100 = all killed)
Holding throughout (conditions): 10 µM unless noted

`O=C(NCCCN1CCOCC1)c1cccc(N2C(=O)/C(=C/c3ccc(F)cc3)SC2=S)c1`: the growth is 99.8% with HCT-15 colon; 108% in the test on HT29 colon; 62.5% in the test with SNB-75 CNS; 92.8% with SNB-19 CNS; 100% with U251 CNS; 75.3% in the test with PC-3 prostate. For the same molecule, the growth in the test on SK-MEL-5 melanoma is 97.3%; with UACC-62 melanoma it was 88.4%; in the test with LOX IMVI melanoma it was 87.3%; in the test on SK-MEL-28 melanoma, 104%; in the test with SK-MEL-2 melanoma, 109%; in the test on EKVX NSCLC, 88.5%. The growth in the test on SN12C renal is 93.6%; in the test on UO-31 renal it was 70.7%; in the test on TK-10 renal it was 100%; in the test on ACHN renal it was 87.2%; in the test on CAKI-1 renal it was 81.2%; in the test with A498 renal, 51.6%. In addition, the results for the growth in the test on CCRF-CEM leukemia and in the test with MOLT-4 leukemia were 108% and 111%, respectively.

As for `O=C1Nc2ccccc2[C@]12CC(c1ccccc1)=NN2`, the growth in the test with HCT-15 colon was 31.6%; in the test on HT29 colon it was 15.8%; with SNB-75 CNS it was 62.2%; in the test with SNB-19 CNS, 52.7%; in the test with U251 CNS, 38.9%; in the test on PC-3 prostate, 38.5%. Moreover, the growth in the test on SK-MEL-5 melanoma is 30.2%; in the test on UACC-62 melanoma it was 19.5%; with LOX IMVI melanoma, 40.2%; with SK-MEL-28 melanoma it was 59.2%; in the test on SK-MEL-2 melanoma it was 44.9%; in the test with EKVX NSCLC, 50.7%. Further, the growth was 59.5% with SN12C renal; 49.5% in the test on UO-31 renal; 79.7% with TK-10 renal; 54.3% with ACHN renal; 38.7% in the test on CAKI-1 renal; 60% in the test with A498 renal. Also, the results for the growth in the test with CCRF-CEM leukemia and in the test on MOLT-4 leukemia were 37.2% and 43.2%, respectively.

Regarding `Cc1nc2sc(C(=O)Nc3ccccc3)c(N)c2cc1C(=O)c1ccccc1`, the growth in the test with HCT-15 colon is 24.4%; with HT29 colon, 22.9%; in the test with SNB-75 CNS it was 26.2%; in the test with SNB-19 CNS, 21.3%; in the test with U251 CNS it was 25.4%; with PC-3 prostate, 33.4%. The growth in the test with SK-MEL-5 melanoma was 31.9%; in the test with UACC-62 melanoma, 17.4%; in the test with LOX IMVI melanoma, 50%; with SK-MEL-28 melanoma, 46.8%; in the test with SK-MEL-2 melanoma, 49.9%; in the test with EKVX NSCLC, 35.2%. In addition, the growth with SN12C renal is 81.5%; in the test on UO-31 renal it was 59.5%; in the test on TK-10 renal, 54.7%; in the test with ACHN renal, 51.7%; in the test on CAKI-1 renal, 35.6%; in the test on A498 renal, -3.88% (active). Further, the results for the growth in the test on CCRF-CEM leukemia and with MOLT-4 leukemia were 8.47% (active) and 31.6%, respectively.

Take `COc1ccc(/C=C2\COc3ccc(O)c(O)c3C2=O)cc1`: the growth is -19.4% (active) with HCT-15 colon; 42.6% in the test with HT29 colon; 44.4% with SNB-75 CNS; 42% in the test with SNB-19 CNS; 12.8% in the test on U251 CNS; 17.7% in the test with PC-3 prostate. For the same molecule, the growth in the test with SK-MEL-5 melanoma was -1.8% (active); in the test on UACC-62 melanoma, 4.68% (active); in the test with LOX IMVI melanoma, -63.9% (active); in the test with SK-MEL-28 melanoma, 57.4%; with SK-MEL-2 melanoma it was 57.4%; in the test with EKVX NSCLC, 48%. In addition, the growth in the test with SN12C renal was -39.1% (active); in the test on UO-31 renal it was -86.3% (active); with TK-10 renal, 7.43% (active); with ACHN renal, -42% (active); with CAKI-1 renal, 2.2% (active); in the test with A498 renal it was 24.4%. Besides, the growth is 7.73% (active) with CCRF-CEM leukemia and 3.83% (active) in the test on MOLT-4 leukemia.

In the case of `CN(C)Cc1ccc(NC(=O)c2cncc(C#Cc3cnc(N)c4ncccc34)c2)cc1F`, the growth in the test on HCT-15 colon is -55.7% (active); with HT29 colon, 3.71% (active); in the test with SNB-75 CNS it was 123%; in the test on SNB-19 CNS, 87.2%; with U251 CNS, 74.8%; in the test on PC-3 prostate it was 75.2%. The growth was 77.3% with SK-MEL-5 melanoma; 94.2% in the test with UACC-62 melanoma; -65% (active) in the test on LOX IMVI melanoma; -48.2% (active) in the test on SK-MEL-28 melanoma; 88.6% with SK-MEL-2 melanoma; 93.4% in the test on EKVX NSCLC. Also, the growth with SN12C renal is 86.4%; in the test with UO-31 renal, 108%; in the test with TK-10 renal, 141%; with ACHN renal, 61.1%; in the test with CAKI-1 renal it was 87.7%; in the test with A498 renal, 73.9%. The growth in the test with CCRF-CEM leukemia is 4.73% (active); in the test with MOLT-4 leukemia it was 76.3%.

Regarding `NC(=O)CCC(C(=O)O)N1C(=O)c2ccc(O)cc2C1=O` (stereo not given), the growth is 101% in the test with HCT-15 colon; 119% in the test with HT29 colon; 128% with SNB-75 CNS; 110% with SNB-19 CNS; 100% in the test on U251 CNS; 98.6% in the test with PC-3 prostate. The growth with SK-MEL-5 melanoma is 107%; in the test on UACC-62 melanoma, 111%; in the test with LOX IMVI melanoma, 97.2%; with SK-MEL-28 melanoma it was 124%; with SK-MEL-2 melanoma, 97%; in the test on EKVX NSCLC, 101%. In addition, the growth was 108% in the test on SN12C renal; 93.1% in the test with UO-31 renal; 114% in the test with TK-10 renal; 93.1% in the test with ACHN renal; 80% in the test with CAKI-1 renal; 115% with A498 renal. Besides, the growth in the test on CCRF-CEM leukemia was 91.1%; in the test with MOLT-4 leukemia, 59.1%.

Take `O=C(Cn1cc(CN2CCCCCC2)nn1)Nc1ccc2c(ccn2Cc2ccccc2)c1`: the growth in the test on HCT-15 colon was 93.3%; with HT29 colon, 70.5%; in the test on SNB-75 CNS it was 76.1%; in the test with SNB-19 CNS it was 98.8%; in the test with U251 CNS it was 80.8%; with PC-3 prostate, 82.2%. For the same molecule, the growth with SK-MEL-5 melanoma is 87%; in the test with UACC-62 melanoma, 96.9%; in the test with LOX IMVI melanoma, 98.2%; in the test with SK-MEL-28 melanoma it was 99.9%; in the test on SK-MEL-2 melanoma it was 93.2%; with EKVX NSCLC it was 96.1%. Further, the growth is 101% in the test on SN12C renal; 54.4% in the test on UO-31 renal; 92.2% in the test on TK-10 renal; 107% with ACHN renal; 87.6% in the test with CAKI-1 renal; 95.2% with A498 renal. The growth is 1.87% (active) in the test with CCRF-CEM leukemia and 89.9% in the test on MOLT-4 leukemia.

Consider `O=C(Nc1cccnc1Nc1ccc(F)cc1)c1cn(Cc2cccc(Oc3ccccc3)c2)nn1`, for which the growth in the test with HCT-15 colon is 43.4%; with HT29 colon it was 53.1%; in the test on SNB-75 CNS it was 65.6%; with SNB-19 CNS it was 67.8%; in the test on U251 CNS it was 51.4%; in the test on PC-3 prostate it was 61.6%. The growth is 39.3% with SK-MEL-5 melanoma; 44.8% in the test on UACC-62 melanoma; 48.5% in the test on LOX IMVI melanoma; 68.7% in the test with SK-MEL-28 melanoma; 73.9% in the test with SK-MEL-2 melanoma; 75.9% in the test on EKVX NSCLC. The growth with SN12C renal was 79.2%; in the test with UO-31 renal, 46.7%; in the test with TK-10 renal it was 98.7%; in the test on ACHN renal it was 83.7%; with CAKI-1 renal, 78%; with A498 renal it was 60.5%. Besides, the growth in the test on CCRF-CEM leukemia is 63.2%; in the test on MOLT-4 leukemia, 32%.
